This is part of a sample that, as a whole, favours compounds with a hit. Of some 83,000 tested, about 20% had one in any assay.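 Cell lines were cultured in 96-well plates, exposed to a single compound concentration, and assessed for percent growth 48 hours later.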 A number with no mark means an inactive call. Calls of active or inactive are those of the source. How the source made its calls: active means growth percent below 10; inactive means the rest.
How the values were obtained:
Experiment in all cases: NCI-60 one-dose screen, 48 h (100 = growth as untreated, 0 = no growth, -100 = all killed)
Conditions in all cases: 10 µM unless noted
HCT-15 colon = system: HCT-15 colon
HT29 colon = system: HT29 colon
SNB-75 CNS = system: SNB-75 CNS
SNB-19 CNS = system: SNB-19 CNS
U251 CNS = system: U251 CNS
PC-3 prostate = system: PC-3 prostate
UACC-62 melanoma = system: UACC-62 melanoma
LOX IMVI melanoma = system: LOX IMVI melanoma
SK-MEL-28 melanoma = system: SK-MEL-28 melanoma
SK-MEL-5 melanoma = system: SK-MEL-5 melanoma

Row | Compound | growth (HCT-15 colon) | growth (HT29 colon) | growth (SNB-75 CNS) | growth (SNB-19 CNS) | growth (U251 CNS) | growth (PC-3 prostate) | growth (UACC-62 melanoma) | growth (LOX IMVI melanoma) | growth (SK-MEL-28 melanoma) | growth (SK-MEL-5 melanoma)
1 | O=C(N/N=C/c1ccc(O)c(O)c1)c1sc2ccccc2c1Cl | 33.9% | 105% | 83.2% | 59.4% | 59.2% | 66.6% | 73.8% | 68.7% | 56.8% | –
2 | COc1ccc(-c2nc(SCCC(C)C)nc(N/N=C(/C)c3ccc(C)cc3)c2C#N)cc1 | 92.9% | 112% | 84% | 86.8% | 103% | 85.8% | 87.4% | 91% | 103% | –
3 | COc1cc(C2CC(c3cccc(Nc4ccncc4)c3)=NN2c2cc(Cl)cc(Cl)c2)cc(OC)c1OC (stereo unspecified) | -40.4% (active) | -28% (active) | 25.9% | 50.7% | -51.1% (active) | -36.1% (active) | 94.5% | -90.9% (active) | -78.5% (active) | –
4 | COc1ccc(NC(=O)c2sc3nc(C)c(C(=O)c4ccc(OC)cc4)cc3c2N)cc1 | 35.8% | 7.92% (active) | 21.2% | 65.2% | 39.7% | 56.4% | 46.1% | 54.2% | 64.9% | –
5 | COc1ccc(C(O)c2cc3c(N)c(C(=O)Nc4cccc(OC)c4)sc3nc2C)cc1 (stereo unspecified) | 15.6% | 2.47% (active) | -2.98% (active) | 36.1% | 9.2% (active) | 16.2% | 23.6% | 30.8% | 59% | –
6 | O=C1CCCCCCCCC(O)C(O)CCCC(c2cccs2)O1 (stereo unspecified) | 96.7% | 114% | 102% | 87.1% | 98.3% | 88.2% | 81.8% | 96.5% | 123% | –
7 | Cc1cc(C(=O)Nc2ncnc3nc[nH]c23)no1 | 102% | 103% | 79.5% | 96.6% | 105% | 97% | – | 99.4% | 106% | 101%
8 | CC(O)/C=C/C=C/C(O)CC/C=C/C(=O)NCC(C)(C)O (stereo unspecified) | 104% | 102% | 96.3% | 99.6% | 98.3% | 91.7% | 90.1% | 95.3% | 111% | –
9 | O=S(=O)(O)c1cc(O)c2c(N=Nc3ccc(Nc4ccccc4)c4c(S(=O)(=O)O)cccc34)cc(S(=O)(=O)O)cc2c1 | 99.1% | 107% | 96.2% | 103% | 102% | 95% | 105% | 96.5% | 111% | –
10 | CCC1(CC)NC(=O)c2c(c3ccc(Cl)c(Cl)c3n2C)C1C#N (stereo unspecified) | 100% | 100% | 90% | 85% | 96.1% | 90.5% | 76.1% | 99.7% | 123% | –
11 | COc1ccc(Cn2nc(-c3cc(OC)c(OC)c(OC)c3)c3c2CCc2cnoc2-3)cc1OC | 53.1% | 22% | 37.8% | 65.4% | 62.1% | 65% | – | 47% | 64.9% | 38.7%
12 | CCN(CC)CCCCCCNc1cc(OC)cc2cccnc12 | -4.8% (active) | -44.8% (active) | 75.5% | 95.6% | 5.33% (active) | 82.8% | 102% | -60.4% (active) | -11.8% (active) | –
13 | C=C(C)[C@@H]1CC[C@]2(C(=O)N3CCN(C)CC3)CC[C@]3(C)[C@H](CC[C@@H]4[C@@]5(C)CCC(=O)C(C)(C)[C@@H]5CC[C@]43C)[C@@H]12 | 61.7% | 39.2% | 85.2% | 81.5% | 69.7% | 54.7% | 99.5% | 92.5% | 92.7% | –
14 | COc1ccc(Nn2c(SCC(=O)Nc3nc(-c4ccc(Cl)cc4)cs3)nc(C)c2C)cc1 | 59.8% | 30.1% | 45.8% | 79.2% | 43.5% | 35.7% | 49.5% | 38.9% | 86.8% | –
15 | CN1CCN(C(=O)OCc2nc3c(N4CCOCC4)nc(-c4ccccc4)nc3n2C)CC1 | -59.9% (active) | -29.1% (active) | -6.43% (active) | 30.3% | -54.2% (active) | -62.3% (active) | – | -91.4% (active) | -95.5% (active) | -96.7% (active)
16 | CCCCOc1ccc(/C=N/Nc2cc(C)nc3ccc(Cl)cc23)cc1 | -80.3% (active) | -49.8% (active) | 17% | 20.7% | -82.1% (active) | 20.6% | – | -94.7% (active) | -89.5% (active) | 71.8%
17 | COc1ccc(-c2nc3sccn3c2/C=C/C(=O)c2cc(OC)c(OC)c(OC)c2)cc1 | 40.2% | 46.9% | 37.2% | 59.9% | 43.1% | 32.2% | 46.6% | 41.4% | 84.2% | –
18 | CN(C)C(=O)c1cc2cnc(Nc3ccc(-c4csc5c(=O)cc(N6CCOCC6)oc45)cc3)nc2n1C1CCCC1 | -11.4% (active) | -48.6% (active) | -65% (active) | 1.45% (active) | -7.84% (active) | -42% (active) | -69.6% (active) | -39.3% (active) | -55.9% (active) | –
19 | CC(C)CCSc1nc(NNC(N)=O)c(C#N)c(-c2ccccc2)n1 | 98.7% | 115% | 97.6% | 99.2% | 109% | 98.7% | 98.1% | 97.6% | 104% | –
20 | COc1ccc(NC(=O)c2sc3nc(C)c(C(O)c4ccc(OC)cc4)cc3c2N)cc1 (stereo unspecified) | 16.3% | 4.97% (active) | -16% (active) | 71.2% | 25.9% | 22.6% | 31.6% | 40.5% | 65.8% | –
21 | CC(C)Cc1ccc(C(C)C(=O)NCc2c[nH]c3ccc(Cl)cc23)cc1 (stereo unspecified) | 91.2% | 111% | 102% | 96.2% | 91.8% | 66.2% | 66.6% | 96% | 94.6% | –
22 | CC(C)(C)CC(C)(C)Nc1c(-c2ccc3c(c2)OCO3)nc2cnccn12 | 84.1% | 80% | 67.5% | 90.9% | 95.6% | 67% | – | 94% | 94.3% | 87.7%
23 | CN(C)Cc1c(-c2ccccc2)[nH]c2ccccc12 | 93.6% | 89.1% | 93.6% | 99% | 106% | 94.9% | 102% | 97.4% | 97.2% | –
24 | O=C(O)c1ccc[n+](CC(=O)N2CCN(c3cc4c(cc3F)c(=O)c(C(=O)O)cn4C3CC3)CC2)c1 | 73.4% | 92.9% | 79.4% | 87.1% | 74.7% | 87.3% | 48.9% | 30.2% | 60.4% | –
25 | CCNNC(=O)[C@@H]1[C@H](c2cc(OC)c(OC)c(OC)c2)c2cc3c(cc2[C@H](O)[C@H]1CO)OCO3 | 5.4% (active) | -10% (active) | 30.3% | 35.6% | 12.7% | 12.5% | 50% | 14.4% | 55% | –
26 | COc1ccc(-c2nc(N/N=C/c3ccco3)nc(N3CCOCC3)c2C#N)cc1 | 88.3% | 91% | 15.6% | 88.9% | 91.8% | 59.5% | 75.6% | 88.3% | 80.8% | –
27 | COc1ccc(CC(C)=C(c2ccc(OCCN(C)C)cc2)c2ccc(OCCN(C)C)cc2)cc1 | 62.8% | 39% | 81.6% | 80.1% | 55.3% | 70.8% | 39.1% | 71.5% | 71.5% | –
28 | COc1cccc(-c2nc3occn3c2-c2ccnc(NCCCNS(=O)(=O)c3cccc(F)c3)n2)c1 | 83.4% | 50.7% | 117% | 109% | 111% | 79.4% | 45.2% | 86.5% | 89.5% | –
29 | CN1C(=O)N(C)[C@H]2NC(NN)=N[C@H]21 | 103% | 105% | 80.9% | 106% | 98.7% | 96.3% | – | 97.8% | 101% | 101%
